Screening results deposited in PubChem BioAssay by several laboratories.
HSF1 inhib – HSF1 inhibition; 300,000 compounds, 0.77% hits; NIH3T3-HGL HSE-luciferase, MG132-induced, luminescence 8 h; active compounds read low; activity change, negative = inhibition, % at 7.5 µM (by protocol); AID 2098;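 active means more than half of replicate wells show activity change below -50%, luminescence cut by over half; inconclusive means some wells, but at most half, below -50%; inactive means no replicate well below -50%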;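 further: luciferase reports HSF-1 transcriptional activity via heat shock element; 0% = median of DMSO wells and -100% = zero luminescence signal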
FXN GAA850 act – frataxin GAA850 promoter activation; HEK293 lucGAA850 FXN promoter luciferase reporter, 24 h; percent of 10 µM SAHA response; activation, % at 6 µM; 360,000 compounds, 0.56% hits; AID 540364;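 active means activation above the average of all compounds screened plus 3 SD, cutoff fixed separately per campaign, cut at about 7.5% in these data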;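 further: 0% = DMSO wells and 100% = 10 µM SAHA wells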
DAX1 inh – inhibitors of human orphan nuclear receptor DAX1 (NR0B1); P51843; HEK293 Gal4-DAX1 luciferase reporter, luminescence; inhibition, % at 6.75 µM; 340,000 compounds, 0.99% hits; AID 504766;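 active means inhibition above the mean over all tested compounds plus 3 SD, cut at about 4.2% in these data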;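 further: 0% = DAX1-transfected cells with DMSO and 100% = empty-vector control cells with DMSO; inhibition shows as a rise in luminescence from relieved DAX1 repression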
HSP90 inh – blocks HSP90-mediated luciferase refolding in reticulocyte lysate | Rabbit reticulocyte lysate, luciferase refolding luminescence, 3 h | inhibition, % at 5.6 µM | 290,000 compounds, 0.91% hits | AID 1789;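 active means inhibition above the screen-wide mean plus 3 SD, computed separately per campaign, cut at about 16% in these data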;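 further: 0% = DMSO wells and 100% = 60 µM geldanamycin wells; inhibitors lower the luminescence because luciferase stays unfolded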
AHR act – activators of human aryl hydrocarbon receptor. P35869. AHR-responsive luciferase reporter cells, luminescence. activation, % at 5 µM. 320,000 compounds, 2.5% hits. AID 2796; in the data active means activation above about 47%;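 further: 0% = vehicle wells and 100% = reference agonist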
Target sequence (P35869 whole entry, looked up): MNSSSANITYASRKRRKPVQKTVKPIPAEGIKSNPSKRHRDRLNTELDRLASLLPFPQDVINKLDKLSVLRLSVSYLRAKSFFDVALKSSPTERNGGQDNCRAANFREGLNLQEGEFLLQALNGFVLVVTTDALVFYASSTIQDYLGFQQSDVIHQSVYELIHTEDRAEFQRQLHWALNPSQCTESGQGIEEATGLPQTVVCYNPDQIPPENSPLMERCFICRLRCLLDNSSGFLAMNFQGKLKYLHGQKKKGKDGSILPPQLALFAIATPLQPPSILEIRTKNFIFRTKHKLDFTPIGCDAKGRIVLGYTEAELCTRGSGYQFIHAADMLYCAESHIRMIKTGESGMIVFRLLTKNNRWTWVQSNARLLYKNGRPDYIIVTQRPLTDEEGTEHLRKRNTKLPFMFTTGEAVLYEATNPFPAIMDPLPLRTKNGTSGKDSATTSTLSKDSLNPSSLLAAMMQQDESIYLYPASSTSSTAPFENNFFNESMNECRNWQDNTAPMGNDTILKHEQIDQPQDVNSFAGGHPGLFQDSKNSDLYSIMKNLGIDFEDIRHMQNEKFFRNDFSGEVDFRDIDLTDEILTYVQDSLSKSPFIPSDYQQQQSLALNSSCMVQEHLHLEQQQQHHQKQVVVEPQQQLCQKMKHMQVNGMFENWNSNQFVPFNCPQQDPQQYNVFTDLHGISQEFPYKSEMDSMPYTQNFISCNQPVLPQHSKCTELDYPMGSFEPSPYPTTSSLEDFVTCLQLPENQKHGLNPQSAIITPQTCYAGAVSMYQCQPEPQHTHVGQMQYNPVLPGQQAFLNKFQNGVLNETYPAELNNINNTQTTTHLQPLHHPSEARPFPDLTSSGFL
HSF-1 act – increases HSF-1 driven luciferase reporter signal; activation, % at 9 µM; NIH3T3-HGL HSF-1 luciferase reporter, MG132, 8 h; 100% = twice DMSO control signal; 300,000 compounds, 1.7% hits;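 active means mean replicate activation of at least 50% with a set share of replicates each reaching 50%; inconclusive means only one of those two conditions met; inactive means mean below 50% and too few replicates reaching it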;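 further: 0% = median of the neutral control wells and 100% = twice that signal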
Starred values were filed as active, the others as inactive; u = inconclusive; x = no result shown. A selection: hits, their analogues and other compounds. The true share with any hit is near 5.9%.

SMILES	HSF1 inhib	FXN GAA850 act	DAX1 inh	HSP90 inh	AHR act	HSF-1 act
Cc1[nH]n(-c2ccccc2)c(=O)c1C(C[N+](=O)[O-])c1ccc(Br)cc1 (stereo not given)	181	1	0	10	7	210*
CCOC(=O)c1ccc(N/C=C\C(=O)c2cccc(OC)c2)cc1	4	5	-2	3	5	-9
CC(C)(C)C1=CC(=O)C(=O)C(C(C)(C)C)=C1	12	11*	2	3	-2	6
CC(=O)N/C(N)=N/c1nc(=O)c2ccccc2s1	2	2	3	-1	12	20
COc1ccc(NC(=O)Nc2cccc3c2O[C@H](CN(C)S(=O)(=O)c2ccccc2)[C@@H](C)CN([C@H](C)CO)C3=O)cc1	x	-6	-1	x	1	x
FC(F)(F)c1ccc(/C=N/N2CCN(Cc3cccc4ccccc34)CC2)cc1	2	2	0	-1	-1	5
CCOC(=O)Cc1csc(NC(=O)c2ccc(Br)s2)n1	0	x	x	16*	8	0
COC(=O)C(NS(=O)(=O)c1ccc(N2CCCC2=O)cc1)c1ccccc1 (stereo not given)	2	0	0	-5	1	-7
Cc1cc(C)c(S(=O)(=O)c2ccccc2Cl)c(=O)[nH]1	-3	2	0	4	0	1
CC(=O)NC(Cc1ccc(C(C)C)cc1)C(=O)NC1CCN(C(=O)c2cccc(C)c2)CC1 (stereo not given)	3	2	-2	4	-1	3
CC(C)Cc1ccc(C(=O)Nc2ccc(Cc3ccncc3)cc2)o1	-13	-2	-3	-4	x	-21
O=C1c2ccccc2C(=O)N1OCc1ccccc1	-7	0	-1	-1	90*	-19
Cc1[nH]c2ccc(F)cc2c1CCN1C(=O)OC(C)(C)C1(C)O (stereo not given)	-5	1	7.3*	4	10	-13
CC(C)CNC(=S)N(Cc1ccco1)Cc1cc2cc3c(cc2[nH]c1=O)OCCO3	5	-1	-1	-4	54*	7
CCOC(=O)c1c(C)nc(-c2ccccc2)nc1NC(=O)CC	9	3	1	0	47*	15
Cc1ccc(NC(=O)CN2C(=O)COc3ccc(S(=O)(=O)N4CCOCC4)cc32)cc1N(C)C	-5	0	0	-4	4	-10
COc1ccc([C@@H]2[C@@H]3C(=O)N(C(C)(C)C)C(=O)[C@@H]3[C@]3(Cc4ccc(Cl)cc4)C(=O)N(c4ccc(Br)cc4)C(=O)N23)cc1	1	-4	0	4	8	3
CN1C2=NCCN2C(=O)c2ccccc21	-8	4	0	3	52*	-8
Cc1c(C(=O)OC2CCC(C)CC2)[nH]c2c1C(=O)CCC2 (stereo not given)	17	4	5.8*	-4	-4	31
Clc1cccc(-c2cc3nc4c(c(NCc5ccco5)n3n2)CCCC4)c1	22	7	1	5	28	58*
Cc1ccc(Cl)c2c(N=Nc3ccccc3)c(O)[nH]c12	8	5	6.3*	0	x	13
Cc1cc(NC(=O)c2nn(C)c(C)c2Br)no1	7	4	0	4	63*	22
c1ccc(-c2nnc(NC3=NCCC3)o2)cc1	-1	5	-1	17*	9	12
C[C@@H]1CN([C@H](C)CO)C(=O)CCCn2cc(nn2)CO[C@H]1CN(C)C(=O)Nc1ccc2c(c1)OCCO2	x	-3	2	x	x	x
O=C(N/N=C\c1ccc(-c2ccccc2[N+](=O)[O-])o1)C1COc2ccccc2O1 (stereo not given)	9	1	-1	11	65*	16
SMILES	HSF1 inhib	FXN GAA850 act	DAX1 inh	HSP90 inh	AHR act	HSF-1 act
COc1ccc(NC(=O)CN(C)CC(=O)N2CCCCCC2)cc1	x	1	1	x	x	x
Cc1ccc(S(=O)(=O)Nc2c(C)n(C)n(-c3ccccc3)c2=O)cc1C(=O)NCc1ccco1	x	2	1	x	x	x
CCSc1nncn1/N=C/c1ccc(OC)c(OC)c1	0	3	0	3	48*	7
CC1(C)CC(=O)C2=C(C1)Nc1cc(Cl)ccc1S2	-3	1	1	1	53*	10
N#C/C(=C\c1ccc(Cl)cc1)c1nc2ncccc2[nH]1	20	1	1	0	24	54*
O=C1c2ccccc2-c2nnc(-c3ccc(O)cc3)cc21	13	2	-1	11	0	11
Cc1ccc(C(=O)Nc2nnc(C3CCCCC3)s2)o1	37	6	2	5	-2	68*
COc1ccccc1-c1cc(C(=O)NC(C)C)no1	35	2	1	1	33	54*
CC(C)C/C=C1\CCc2c([nH]c3ccccc23)C1=O	51	2	1	0	64*	59*
NC(=O)CNC(=O)c1ccc(Cl)cc1	-5	0	5.6*	2	1	-13
C=Cc1cccc(NC(=O)COc2ccccc2)c1	23	1	3	-3	1	57*
Cn1c(C(=O)O)ccc1S(=O)(=O)N1CCCCCC1	2	1	1	2	-1	-2
CCOC(=O)Cc1csc(NC(=O)c2ccoc2C)n1	16	3	0	1	2	57*
Cc1nnsc1C(=O)N1CCCC1(C)C(=O)O (stereo not given)	x	0	x	x	x	x
CN(C(=O)c1cccc(NC(=O)Cc2ccc(NC(=O)C3CCCN(C(=O)C4CCC4)C3)cc2)c1)C1CC1 (stereo not given)	x	-2	0	x	x	x
O=C(NC1CCCCC1)C1CC(=O)N(c2ccccc2)C1 (stereo not given)	-6	2	0	0	-2	2
O=S1(=O)CCOC[C@H](CC2CCCCC2)N1Cc1ccccc1Br	9	-2	1	5	2	11
COc1ccccc1-c1nc(C#N)c(NCCCn2ccnc2)o1	-2	2	2	0	70*	-1
COC(=O)/C(=C\c1ccc(O)cc1)c1nc2ccccc2[nH]1	-6	2	3	-1	5	23
CCCCOc1ccc(OCCNC(=O)c2ccco2)cc1	-2	0	0	-2	10	25
O=C(CS(=O)c1ccc(C(F)(F)F)cc1[N+](=O)[O-])Oc1ccccc1 (stereo not given)	172	7	-1	7	26	238*
COc1cc(NC(=O)COc2ccc(-n3cnnn3)cc2)cc(OC)c1OC	x	0	1	x	2	x
Cc1ccc(C(=O)Nc2ccc(N3CCCCC3)cc2)cc1	x	4	4	x	-2	x
CCC(=O)Nc1cc(Cl)ccc1C(=O)O	-4	-1	1	5	0	4
CCOc1ccc2nc(NS(=O)(=O)Cc3ccccc3)sc2c1	3	1	10*	-7	0	-10
